Results taken from the supplement of paper PMC3334620.
The full ranking holds about 33,000 sequences; the median of “E-score (-0.5 to 0.5)” is about -0.016, and the highest 2% start at about 0.3. Only a selection was taken, and the highest values are over-represented in it overall.

Target: T1, Yer184c (UniProt P39961)
T1 sequence: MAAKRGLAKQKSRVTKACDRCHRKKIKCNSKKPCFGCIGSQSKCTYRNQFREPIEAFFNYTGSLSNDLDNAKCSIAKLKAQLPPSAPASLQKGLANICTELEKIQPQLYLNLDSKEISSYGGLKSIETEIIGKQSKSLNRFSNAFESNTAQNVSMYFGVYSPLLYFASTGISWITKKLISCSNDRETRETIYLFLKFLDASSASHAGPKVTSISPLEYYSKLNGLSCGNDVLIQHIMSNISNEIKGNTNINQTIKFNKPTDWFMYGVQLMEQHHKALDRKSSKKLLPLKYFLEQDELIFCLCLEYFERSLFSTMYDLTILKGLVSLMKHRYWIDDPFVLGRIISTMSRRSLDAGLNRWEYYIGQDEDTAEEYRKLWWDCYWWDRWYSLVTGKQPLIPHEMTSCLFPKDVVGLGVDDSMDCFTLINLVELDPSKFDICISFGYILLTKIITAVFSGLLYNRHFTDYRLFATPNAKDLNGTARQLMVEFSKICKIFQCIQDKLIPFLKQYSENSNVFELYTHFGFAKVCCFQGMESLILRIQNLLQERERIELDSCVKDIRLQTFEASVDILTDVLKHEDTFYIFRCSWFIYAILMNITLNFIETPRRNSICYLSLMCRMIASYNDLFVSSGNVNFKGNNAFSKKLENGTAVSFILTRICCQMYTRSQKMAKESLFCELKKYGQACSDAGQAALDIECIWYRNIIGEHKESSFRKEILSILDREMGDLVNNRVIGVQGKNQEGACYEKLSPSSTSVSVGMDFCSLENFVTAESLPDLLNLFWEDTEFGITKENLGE
Test: PBM E-score (8-mer binding enrichment) (E-score (-0.5 to 0.5)); higher = stronger / more preferred TF binding
Settings: protein concentration: 100 nM; construct: GST-full length
Description: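 Universal 'all 10-mer' protein binding microarrays (Agilent AMADID 015681) probed with GST-tagged S. cerevisiae TFs (full-length or DBD) made by in vitro transcription/translation (PURExpress), about 100-200 nM. Bound TF was detected with fluorescent anti-GST. Each ungapped 8-mer (which stands for itself and its reverse complement) is scored by the PBM enrichment score (E-score), a modified Wilcoxon-Mann-Whitney statistic from -0.5 to +0.5, computed with the Universal PBM Analysis Suite. Scale: above 0.35 generally sequence-specific binding.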

Sequence	PBM E-score
ACTAGTGA	-0.172
AACCGGAA	0.34
AGGACAAA	0.136
ATTAACCC	0.0664
GCGGGATA	0.0399
CTCTAAGC	0.0215
GTACAATA	0.188
GAACAATA	0.313
GTTCCGCA	0.268
CGGACAAC	0.373
CCCCAGGA	-0.372
AATTATCC	0.116
GCCCAAGC	-0.0265
ATTTTAAC	0.028
ACGGGCTG	-0.045
CCTTCGGA	0.327
AAAATCCA	-0.0451
AACCGGCG	0.306
CGGACGAA	0.353
GATATACA	0.128
AACTCCGG	0.424
TGTTTTAA	0.327
GTTAGCTA	-0.119
CCGCCGCC	0.0576
CGCCCGCA	-0.0897
CTGTGGGC	-0.192

Sequence	PBM E-score
GACGGATC	0.115
GAACCGGC	0.18
CAACTAGC	0.0974
CGGCGCAA	0.178
CTTTCGGC	0.201
AAGCCGGG	0.246
AGTGCCGC	0.123
AGTCCGGG	0.212
GCACTACA	-0.142
ATTTTAGA	0.0124
ATCCTTGC	-0.0624
TAAAAGTA	0.161
ACCTTACG	0.00591
ATCACGGG	-0.164
ACGCCGTG	0.0103
CGATGGTA	-0.146
CTAAAGTC	-0.0167
AATGGCCC	-0.247
CCCGGCCG	0.371
AACAACGA	0.112
AATGCCAT	0.055
AATCTAAT	0.0331
ACCGAAGT	0.136
CGATGCGA	-0.0338
AGCTTAAT	0.201
ACCCGAAA	0.169

Sequence	PBM E-score
GGTCTATA	-0.16
GTCCCGGA	0.318
AACCCGGG	0.325
GCAGGATA	-0.168
ATATTTAA	0.306
GGCTTAAC	-0.0348
AGCTGCCC	0.034
ACGAAATA	0.11
CCGGTCGA	0.141
CGGCGACC	0.237
GCTCTTCA	-0.187
CGATCCGC	0.113
TCATCCGA	0.34
CCCGGATA	0.286
CTCCGTAA	0.0982
GGCCGAAA	0.398
GAAAGCTA	0.00964
CTACGCAA	-0.00413
CCGCGGGA	0.324
ATAGTCGA	0.0238
CGGAGTAC	0.0421
CCCGCGGC	0.35
ACCGGAAG	0.279
CACCTCAG	-0.236
AACCGCGG	0.372
GGTGCCAC	-0.119

Sequence	PBM E-score
CGGGTATA	0.196
ACGGCAAA	0.211
AAGTTCCT	0.0951
TGGCTAAA	0.0133
TTATACAA	0.313
CGATATTA	0.343
ATAGATCA	0.216
CAGAGCAG	-0.00548
GCCGGTAA	0.346
TCGGTAAA	0.296
GTAACGGA	0.304
CCTAAGTA	0.106
CCATCCGA	0.0749
CTAATATA	0.118
AATCCGCT	-0.0489
ATTCGGCG	0.282
CCTTGCTC	-0.141
ATATTTCG	0.318
ATGCCGAG	0.346
CCGGAAGA	0.344
TGCCGGCA	0.431
CTCGGAGA	0.252
CTTCTTGA	-0.0452
AGGGAAGA	-0.12
CCGAACCG	0.329
ATACCGAA	0.322

Sequence	PBM E-score
GACGGACA	0.121
AAATATAG	0.189
CAGTCGCG	-0.189
AAAAATAA	0.237
GTACTACA	0.0564
AACCAACG	-0.0237
GAGCATCC	-0.111
AGTTGTAG	0.0893
AGGACCTG	-0.174
ATGCCGCA	0.124
GCCGATTA	0.274
AATATTCG	0.0897
CAGATCCC	-0.21
AGTTCGAT	-0.0396
AACGGACT	0.14
CTGCGGGA	-0.0974
AGGCAAGA	-0.112
GTGGCCAA	-0.156
CTTACTGC	-0.0955
CGATAAAG	-0.00214
CCGGTACG	-0.00725
ACCGGCGA	0.284
CAACAGCG	-0.182
CCTTCGGC	0.219
AGGCTCAA	-0.157
CACCGGGA	0.152

Sequence	PBM E-score
AAATAAAA	0.0817
AAGCCGAA	0.389
ACTTCACC	0.18
AATTTCCC	0.0065
ACCTCCGT	0.107
ACGCGGTA	-0.105
CCGTCTCG	0.159
CCGGAAGG	0.28
CTGAATAA	0.134
AAATTCCA	0.216
CAATCCGC	0.095
ATGCCGGA	0.36
GAGCCCGA	0.0143
AACGGATG	0.197
ACGGAACT	0.197
GCCGGCCA	0.348
AGTATCCC	-0.0953
AGATTCCC	-0.0681
GATCCGTA	0.17
GCAGGACA	0.11
ATATATAC	0.317
CCGGAACC	0.363
ATCCCATG	-0.297
GGAAAAAA	0.304
TGGATAAA	0.18
AGTAGCTC	-0.00154

Sequence	PBM E-score
ATTCGCCG	0.334
GATCTAGC	-0.195
GTGCCGAA	0.387
ACGGCACC	-0.0473
GGGTCCGA	0.113
CAAAGGGA	-0.166
CGATGTGC	-0.101
AACGTAAT	-0.0198
CTCGACCC	-0.118
AACCGGGC	0.187
ATCCGATC	0.235
ACCAGCTC	-0.141
AAAAATTA	0.253
AAGCGCTT	0.306
ATCCGAAA	0.321
AGCCGGTA	0.306
AGCTCATG	-0.175
GGATATGA	0.0918
TGTCGGAA	0.163
ATGTTCCG	0.347
AAAGCCGG	0.351
AAAGCCGC	0.188
GCCGAAAA	0.439
TAATCATA	0.157
CACTTTCC	0.021
CACTCGGC	0.331

Sequence	PBM E-score
CTTCGGAA	0.394
ATACTCGA	-0.0376
GGGAAACA	0.22
ATCCGATA	0.266
CCGGCTTC	0.307
CCGTGAGG	-0.119
GGGATATA	0.0967
AATATTAA	0.311
ATCGGATC	0.298
GAGAGCGC	-0.218
AGCACTCG	-0.0898
GGGCGGTA	-0.0752
TATATTAA	0.274
ACAATCGG	0.307
GTCAATAA	0.158
ATTTCGGG	0.157
CGAGCCCC	-0.186
TGGATCAA	-0.0363
ACACCGGA	0.246
ACTAACTC	-0.00452
GAGGAGCA	-0.0781
GTACGGAA	0.28
CCGGACGA	0.323
ATCTTCGC	-0.0164
GAAGTAGC	-0.00548
ATCTCGGC	0.37

Sequence	PBM E-score
TGGAACCA	0.138
GTTTTACA	-0.015
CGAATTTC	0.276
CCCGAGCC	0.155
AATACCGC	0.0781
AAATATCG	0.194
ATTCGGCC	0.292
ATTTCGCA	0.24
AGAAAGCG	-0.0479
AAGATCCG	0.091
CAAGCGCA	0.0414
TCCGTAGA	0.204
CGGAACTA	0.414
AATTCGGA	0.343
GTTTGCCA	-0.0315
CGGAACGA	0.306
CCATCTTC	0.173
AACGATGT	0.13
CCAACCAC	-0.0234
